Results as given in ChEMBL document CHEMBL3988442, “University of Dundee, Small-Polar-MMV Screening Library” (2021).
Screen size: about 48,000 compounds; about 13,000 (27%) showed an effect of 50% or more. The list shows a part of the results.

The molecules below were run on Wolbachia pipientis (assay: Anti-Wolbachia Cell-Based Screen). Conditions: 5 µM.
Format: functional
Design: scale not given: in the data most compounds retested in dose-response had high values

SMILES	Percent Effect [%]
O=C(NC1CC1)[C@H]1C[C@H]2OCC[C@H]2N(CC2CC2)C1.O=C(O)C(F)(F)F	-11.18
CSCC(=O)N1CCCC(n2ccnc2C(C)C)C1 (stereo unspecified)	-4.829
CC(Cn1cccn1)NC(=O)Nc1ccccn1 (stereo unspecified)	102.9
CC(C)NC(=O)[C@@]12CCO[C@@H]1CCN(Cc1ccc3c(c1)OCO3)C2.O=C(O)C(F)(F)F	90.31
CCOc1ccccc1NC(C)C(=O)N(C)Cc1cccc(F)c1 (stereo unspecified)	13.58
CN1CCN(c2ncccn2)CC1C(N)=O (stereo unspecified)	76.51
COc1cccc(-c2n[nH]cc2CNCC2CCS(=O)(=O)C2)c1 (stereo unspecified)	9.215
O=C(CN1CCCS1(=O)=O)Nc1ccc(OC(F)F)cc1	5.702
CCC1CN(CC(=O)NCc2ccco2)CCO1 (stereo unspecified)	-17.78
CCOC1CC2(CCN(C(C)=O)CC2)c2cc(F)ccc21 (stereo unspecified)	-13.1
CCN(CC)C(=O)c1nc2c(s1)CCN(Cc1cccc(OC)c1)CC2.O=C(O)C(F)(F)F	-1.01
NS(=O)(=O)c1ccc(NC(=O)CSc2ccc3c(c2)CCC3)cc1	16.99
Cn1cc(CN2C[C@@H]3CN(C(=O)c4cccn4C)CCO[C@@H]3C2)cn1	94.4
Cn1ncc(N2CCC(CNC3CC(C)(C)CC(C)(C)C3)C2)cc1=O (stereo unspecified)	8.981
CN1C[C@H]2CCN(C(=O)NC3CCCC3)CC[C@H]2S1(=O)=O	24.31
O=C(c1nc(Cc2c[nH]c3ccccc23)no1)N1CCOCC1	109.7
COc1ccc(Cc2ncc3c(n2)CN(C(=O)CO)C3)cc1	-17.5
CC(=O)N1C[C@@H]2CN(S(=O)(=O)C3CC3)CCO[C@@H]2C1	81.74
CSCC(=O)N[C@H]1CN(Cc2c(C)noc2C)C[C@@H]1C(C)C	-1.777
CCc1nn(C)c(Cl)c1CN1CCN(c2ccc(Cl)nn2)CC1	-2.423
COc1ccc2c(c1)CC(C1CCOCC1)N(C(=O)c1cnccn1)C2 (stereo unspecified)	143.6
COc1ccccc1C1CNCCN1C(=O)c1ccc(F)cc1 (stereo unspecified)	170.1
Cc1nn(CC(=O)n2cccn2)c(C)c1I	112.6
Cn1c(Cn2ccnc2)nnc1C1CCCN(c2ncccn2)C1 (stereo unspecified)	5.27

SMILES	Percent Effect [%]
COCC(=O)NCC1CCN(Cc2ccsc2)CC1	155
CCN1CC(CN(C)Cc2nc(-c3ccc(F)cc3)oc2C)CC1=O (stereo unspecified)	117.1
NC[C@H]1CC[C@H](C(NC(=O)c2cccc(F)c2)c2ccccn2)CC1 (stereo partly specified)	1.736
O=C(c1cnc(O)cn1)N(Cc1ccsc1)CC1CCCO1 (stereo unspecified)	-2.864
CC1=N[C@@]2(CC[C@@H]3CN(CC(C)C)C[C@@H]32)C(=O)N1CC(C)C.O=C(O)C(F)(F)F	10.27
Cc1nsc(N2CCN(C(=O)Nc3cccc(C#N)c3)CC2)n1	-11.67
CNC(=O)CN(C)C1CCN(c2ccc(Cl)cc2)CC1	12.22
Cc1ncc(CNC(=O)CCc2c(C)noc2C)c(C2CCCN2C)n1 (stereo unspecified)	116.8
CN(C)C(=O)[C@H]1C[C@@H]2CCN(C3CCOCC3)C[C@H]2O1	-14.13
N#CCCNC(=O)CN1CCC(c2cc3ccccc3[nH]2)CC1	7.04
O=C(O)C(F)(F)F.O=C([C@H]1CCCO1)N1CCOC2(CCCN(c3ncccc3F)C2)C1 (stereo partly specified)	94.35
CCCn1nc2c(cc1=O)CN(Cc1nc(-c3ccoc3)no1)CC2	8.04
O=C(COC[C@@]12CCC[C@@H]1CN(C1CCCC1)C2)N1CCCC1.O=C(O)C(F)(F)F	93.22
O=C(NC1CCN(c2ccccc2Br)C1)c1c[nH]nn1 (stereo unspecified)	111.1
CC[C@H](C)[C@H](N)C(=O)Nc1nc(-c2cnc(N3CCOCC3)nc2)cs1	101.5
COc1ccc(S(=O)(=O)NC(=O)c2c(C)noc2C(C)C)cc1OC	2.156
CC(C)NC(=O)[C@@H]1CN(Cc2nccs2)C[C@H]2OCC[C@H]21	-53.61
CN(C)c1nc2c(c(N3CCC4(CC3)CNC(=O)C4)n1)CCCC2	100.7
O=C(NCCc1nnc2n1CCCCC2)N1CCC2(CCCC2)CC1	-8.228
Cc1ccn(-c2ccc(N3CCN(Cc4ccccn4)CC3)nn2)n1	-3.971
COCC1CC2(CCN(C(C)=O)CC2)CN1Cc1csc(C)n1.O=C(O)C(F)(F)F (stereo unspecified)	-9.248
COCCOCC(=O)N(C)Cc1ccc(OCc2cccs2)cc1	0.8009
O=C1CC2(CCN(Cc3ccoc3)CC2)CN1Cc1cc(F)cc(F)c1	87.88
CNC(=O)[C@H]1C[C@@H]2CN(S(=O)(=O)Cc3ccccc3)C[C@@H]2N1C.O=C(O)C(F)(F)F	-3.951

SMILES	Percent Effect [%]
COc1cc(CN(C)C(=O)NC2CC2)ccc1SC	1.322
O=C(C1SCCc2sccc21)N1CCN(C2CC2)C(=O)C1 (stereo unspecified)	-5.096
CN(C)c1ccc(CCNC(=O)C2CCC(=O)N(C3CCCC3)C2)cc1 (stereo unspecified)	-1.429
CCN(CCO)C(=O)C1CCC(=O)N(CCc2cccc(F)c2)C1 (stereo unspecified)	-9.721
CS(=O)(=O)N1CCO[C@@H]2CN(C(=O)COC3CCCC3)C[C@@H]2C1	-4.785
CCn1cc(CN2CCC(CNC(C)=O)CC2)cc1C#N	3.567
CN(C(=O)Nc1cccnc1)C1CCN(c2ccc(Cl)cc2)CC1	102.5
COc1cccc(-c2ncc(CN3C[C@@H]4CC[C@H](C3)N(C)C4=O)s2)c1	4.635
O=C(c1ccsc1)N1CCc2nnc(COc3cncnc3)n2CC1	-11
CCn1cc(CNc2ccc(Br)c(OC)c2)cn1	3.911
CC(=O)NCc1nnn2c1CN(c1ncccn1)CCC2	96.74
O=c1c2cccnc2cnn1CC(O)c1cccc(Cl)c1 (stereo unspecified)	-24.01
CCc1nc(Cn2ccnc2-c2nccn2C)no1	0.7793
CS(=O)(=O)NC[C@]12COC[C@H]1CN(C(=O)CC1CCCC1)C2	102.4
COCCc1noc(CNC2CCCN(c3cccnn3)C2)n1 (stereo unspecified)	6.075
Cc1ccc2oc(C(=O)N3CCCC(n4nc(C)cc4C)C3)cc2n1 (stereo unspecified)	-4.167
Cn1cnc(S(=O)(=O)NCCCN2CCOCC2)c1Cl	-0.729
CCC1=N[C@@]2(CC[C@@H]3CN(S(=O)(=O)CC)C[C@@H]32)C(=O)N1CC	5.096
Cc1cc(F)ccc1OC1(C(=O)O)CCN(Cc2cccnc2)CC1	3.989
Cc1nc(NC(=O)C(C)N2CCN(c3ccccc3F)CC2)sc1C (stereo unspecified)	2.631
Cc1noc([C@]23COC[C@H]2CN(S(=O)(=O)N(C)C)C3)n1	-12.17
O=C(CCc1nc(Cl)n[nH]1)N1CCC2(CCCN(CC3CCC3)C2=O)C1 (stereo unspecified)	-5.22
COc1ccnc(N2CCCN(C(=O)Cc3ccc(C)s3)CC2)n1	128.9
